Experimental data: PubChem BioAssay AID1851 (National Center for Advancing Translational Sciences (NCATS), 2009)
Hit rate of the full screen: of about 16,000 compounds, about 5,800 (36%) were called active. Roughly 23% stayed inconclusive and do not appear here. Calls come from the whole dose curve; as a rule, active = well fitted curve in the direction sought with a large enough effect; inconclusive = small, poorly fitted or top-dose-only effect, or effect the other way; inactive = no such curve, though single readings can be large or run the other way. Some of the results follow.

target: Cytochrome P450 2C19 (Homo sapiens) (UniProt P33261); assay: Cytochrome panel assay with activity outcomes; conditions: recombinant CYP, pro-luciferin dealkylation, luminescence, p450-cyp2c19; series mostly up to 57.1 µM; activity, negative = inhibition: at the top concentration
% is set by controls: 0 for no effect and ±100 for the full control effect.

Cytochrome P450 2C19 (Homo sapiens), sequence (P33261 whole entry, looked up): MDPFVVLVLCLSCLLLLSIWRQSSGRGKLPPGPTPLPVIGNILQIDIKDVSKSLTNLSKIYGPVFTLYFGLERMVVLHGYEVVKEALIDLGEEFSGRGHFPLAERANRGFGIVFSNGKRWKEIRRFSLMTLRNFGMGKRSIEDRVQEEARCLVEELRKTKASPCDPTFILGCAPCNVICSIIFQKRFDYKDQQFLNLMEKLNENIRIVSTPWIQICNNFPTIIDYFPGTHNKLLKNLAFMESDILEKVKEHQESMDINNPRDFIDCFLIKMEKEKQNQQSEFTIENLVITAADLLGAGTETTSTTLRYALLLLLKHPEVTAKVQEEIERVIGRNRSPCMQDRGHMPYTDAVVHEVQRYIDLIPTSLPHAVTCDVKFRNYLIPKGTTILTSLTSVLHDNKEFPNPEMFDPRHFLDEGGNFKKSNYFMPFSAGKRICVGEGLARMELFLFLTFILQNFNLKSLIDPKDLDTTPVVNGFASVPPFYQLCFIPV

AC50, active:
COCCNC(=O)c1cc2c3ccccc3n(C)c2s1 11.2 µM
Cc1ccc(NC(=O)CN2CCC(NC(=O)Cc3ccccc3)CC2)cc1C 0.0178 µM
CC(C)C(NS(=O)(=O)c1cccs1)C(=O)NCCN1CCN(c2ccccc2)CC1 (stereo not drawn) 14.1 µM
Nc1ncnc2c1c(-c1ccc(Oc3ccccc3)cc1)cn2C1CCCC1 25.1 µM
O=C1c2cccc3c(Nc4ccccc4Cl)c([N+](=O)[O-])cc(c23)C(=O)N1CCO 3.98 µM
CCNc1ncc2nc(C)c(=O)n(CCc3ccccc3)c2n1 0.316 µM
O=C(Cc1ccccc1[N+](=O)[O-])NCCSCc1c(F)cccc1Cl 2.51 µM
Cc1ccc(CNC(=O)Cc2csc(Nc3nc(=S)[nH]c4ccccc34)n2)cc1 2.24 µM
C=CCn1c(Cc2ccc(OC)cc2)nnc1SCC(=O)c1cccc([N+](=O)[O-])c1 14.1 µM
O=C1C(=O)N(c2cccc(Cl)c2)C(c2ccccc2[N+](=O)[O-])/C1=C(\O)c1ccccc1 (stereo not drawn) 20 µM
O=C(CN1CCN(CC(=O)Nc2ccccc2Cl)CC1)Nc1ccc2c(c1)OCCO2 0.891 µM
CCSc1nnc(-c2ccc(Cl)cc2)c2ccccc12 6.31 µM
CCOC(=O)c1cc(NC(=O)c2ccc(OC)cc2)c(=O)oc1-c1ccccc1 2.82 µM
CCC/C=C(\CCC)C(NC(=O)c1ccc(C(F)(F)F)cc1)c1ccccc1 (stereo not drawn) 10 µM
CC(C)n1nnnc1SCC(=O)NCc1ccc2c(c1)OCO2 5.01 µM
C#CCSc1nc(Cc2ccc(Cl)cc2)nc2ccccc12 0.501 µM
COc1ccc2c(c1)-c1c(sn(-c3ccc(OC)c(OC)c3)c1=S)C(C)(C)N2 6.31 µM
CC(C)(C)OC(=O)N1CCCC1C(=O)NCCc1ccccc1 (stereo not drawn) 6.31 µM
O=C(NC1CCCCC1)C(c1cccs1)N(Cc1cccs1)C(=O)c1ccco1 (stereo not drawn) 1.58 µM
CC(=O)NN1C(=O)c2ccc(Oc3cccc([N+](=O)[O-])c3)cc2C1=O 11.2 µM
Clc1ccc(CN2CCCN(Cc3ccc(Cl)cc3)C2c2cc3ccccc3c3ccccc23)cc1 0.794 µM
CCOC(=O)c1c(C)[nH]c(C)c1C(=O)COC(=O)c1cccc(S(=O)(=O)N(CC)CC)c1 0.447 µM
CC(=O)CC(=O)[C@@]1(O)CC[C@@H]2[C@@H]3C=C(C)C4=CC(=O)CC[C@@H]4[C@H]3CC[C@]21C 5.01 µM

activity, negative = inhibition, inactive:
O=C(O)c1cscc1Cc1cccs1 -1.48% [at 11.4 µM]
COc1cc(=O)n2c(n1)SCCC2 -7.61%
CCC(C)(C)N=C(NC#N)Nc1cccnc1 15.9%
O=C(O)CCCCCn1c(SCC(=O)N2CCCC2)nc2ccsc2c1=O 16.5%
Cc1ccc(Sc2cc(Cl)nc(N)n2)cc1 15.3%
COC(=O)c1[nH]c2cc(OC)ccc2c1NC(=O)c1nonc1C -15%
CCc1ccc(NC(=O)CSc2nc3cc(C(=O)OC)ccc3c(=O)n2Cc2ccco2)cc1 -53%
Nc1ncnc2c1ncn2[C@@H]1CCCO1 14.6%
CC(C)(C)c1cc(C(=O)O)c(CN2CCCCC2)o1 -27.2%
CCc1nn(C)c(-c2n[nH]c(=S)n2N)c1Cl -20.1%
O=C(Nc1cccc(OC(=O)c2cccnc2)c1)c1cccnc1 -17.1%
Br/C(=N\Nc1nn[nH]n1)c1ccncc1 22.2% [at 11.4 µM]
O=C(N/N=C1/C[C@@H](O)[C@@H](O)[C@@H]2[C@@H]3C(=O)N(Cc4ccccc4)C(=O)[C@H]3CC[C@@H]12)OCc1ccccc1 9.42% [at 11.4 µM]
NC(N)=NC(N)=Nc1c(F)c(F)c(F)c(F)c1F -5.72% [at 11.4 µM]
OCCN(CCO)c1ncnc2nc[nH]c12 -23.9% [at 11.4 µM]
CC(C)[C@H](NC(=O)OC(C)(C)C)[C@@H](O)CC(=O)OC(C)(C)C -17.9% [at 11.4 µM]
CO[C@H]1COC(=O)C/C=C\[C@H](C)[C@@H](OC)COC(=O)[C@@H](C)COC(=O)C/C=C\[C@@H]1C -29.5% [at 11.4 µM]
Cc1ccc(C2CC(C(F)(F)F)n3nc(C(=O)NCCN4CCOCC4)cc3N2)cc1 (stereo not drawn) -29.1%
CC(C)(C(=O)c1cccnc1)c1cccnc1 -11.6% [at 25.6 µM]
CC(=O)N1CCC[C@@]2(CCN(c3ccncc3)C2)C1 5.7%
C[N+]1(CC(=O)OCCCc2ccccc2)CCOCC1 -21.7%
COc1cc(NC(=O)c2c(F)cccc2F)nc(OC)n1 -15.5%
COC(=O)N1CCC[C@@]2(CCN(C(=O)Nc3cccc(F)c3)C2)C1 -41.5%
C[N+]1(CCC[N+]2(C)C[C@H]3[C@H](C2)[C@H]2C=C[C@@H]3CC2)CCOCC1 (stereo partly drawn) -6.43% [at 11.4 µM]
O=C(NNC(=S)NC(=O)c1cccnc1)c1ccccc1 -21.7%
